Experimental findings from paper PMC4336329 (PLoS ONE, 2015) are described below.

Among all 310,000 compounds or so, about 14,000 (4.5%) showed an effect of 50% or more. The effect is printed as a negative number. Many of the other results were omitted from the sample, so strong results are more common in it than they were.
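Further: peak tail current of the secondary pulse compared with the same well before compound.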

The target in this assay is human ether-à-go-go-related gene (hERG) potassium channel (human, UniProt Q12809). As to the kind of experiment: primary screen, population patch clamp on CHO cells stably expressing hERG; higher = less effect of the substance.
human ether-à-go-go-related gene (hERG) potassium channel, sequence (Q12809 whole entry, looked up): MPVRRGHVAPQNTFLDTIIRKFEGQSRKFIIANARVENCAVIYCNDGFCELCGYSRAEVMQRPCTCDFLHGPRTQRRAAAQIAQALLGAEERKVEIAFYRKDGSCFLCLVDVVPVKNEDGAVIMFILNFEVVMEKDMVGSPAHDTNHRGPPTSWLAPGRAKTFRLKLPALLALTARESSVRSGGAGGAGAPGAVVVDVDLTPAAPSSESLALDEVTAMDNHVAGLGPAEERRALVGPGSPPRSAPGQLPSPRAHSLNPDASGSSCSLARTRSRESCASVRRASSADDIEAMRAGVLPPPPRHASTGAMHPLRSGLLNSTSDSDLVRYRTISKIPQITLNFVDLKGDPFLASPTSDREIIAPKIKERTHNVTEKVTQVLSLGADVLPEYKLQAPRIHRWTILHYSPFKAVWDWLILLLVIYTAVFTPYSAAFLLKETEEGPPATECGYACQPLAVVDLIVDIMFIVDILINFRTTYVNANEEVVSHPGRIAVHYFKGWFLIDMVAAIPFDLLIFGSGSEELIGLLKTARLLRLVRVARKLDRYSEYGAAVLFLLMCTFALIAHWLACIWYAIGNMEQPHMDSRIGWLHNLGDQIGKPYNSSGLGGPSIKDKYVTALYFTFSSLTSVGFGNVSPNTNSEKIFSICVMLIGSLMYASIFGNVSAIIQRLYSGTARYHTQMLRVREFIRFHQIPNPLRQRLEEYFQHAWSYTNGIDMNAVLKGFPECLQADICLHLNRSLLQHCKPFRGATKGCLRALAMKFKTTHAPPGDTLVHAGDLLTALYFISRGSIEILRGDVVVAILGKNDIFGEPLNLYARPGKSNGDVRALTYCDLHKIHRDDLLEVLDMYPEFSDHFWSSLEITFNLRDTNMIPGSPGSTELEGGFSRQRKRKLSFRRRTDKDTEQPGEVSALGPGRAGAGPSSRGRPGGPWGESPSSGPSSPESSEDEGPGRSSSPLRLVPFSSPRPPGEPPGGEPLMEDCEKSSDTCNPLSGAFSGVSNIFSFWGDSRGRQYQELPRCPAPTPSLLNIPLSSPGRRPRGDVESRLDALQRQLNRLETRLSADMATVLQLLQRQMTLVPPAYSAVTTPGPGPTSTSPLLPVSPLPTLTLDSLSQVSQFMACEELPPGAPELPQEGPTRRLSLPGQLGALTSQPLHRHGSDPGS
In the case of `O=C(COc1ccccc1)Nc1ccccc1N1CCN(c2ccccc2)CC1`, the “hERG current change (%, negative = inhibition) at 10uM” value is on record as 1.02%.
Take `CC(C)NC(=O)C1CCN(C2CCN(Cc3nc4ccccc4s3)CC2)CC1`: the “hERG current change (%, negative = inhibition) at 10uM” value is -65.2%.
Turning to `CC(C)(C)C(=O)N1CCN(c2ccc([N+](=O)[O-])c(NCC3CCCO3)c2)CC1` (stereo not shown), the “hERG current change (%, negative = inhibition) at 10uM” value amounted to -20.8%.
With `Cc1ccc(CN2C(=O)CCC2C(=O)NCc2ccc3c(c2)OCO3)cc1` (stereo not shown), the “hERG current change (%, negative = inhibition) at 10uM” value is listed as -17.4%.
With `Cc1cc(C)cc(NC(=O)COC(=O)CC2CCCC2)c1`, the “hERG current change (%, negative = inhibition) at 10uM” value was determined as -0.633%.
As for `O=C(O)CCCCCCCCc1cn(CCc2c[nH]c3ccccc23)nn1`, the “hERG current change (%, negative = inhibition) at 10uM” value is on record as 4.49%.
On to `CC(C)OC(=O)/C(C#N)=C/c1cn(Cc2ccccc2)c2ccccc12`, for which the “hERG current change (%, negative = inhibition) at 10uM” value is listed as -6.73%.
`Cc1nc2ccccn2c1C(=O)NCc1ccc2c(c1)OCO2`: the “hERG current change (%, negative = inhibition) at 10uM” value is listed as -0.471%.
As to `CCOC(=O)c1ccc(NC(=O)N2CCN(Cc3ccccc3)CC2)cc1`, the “hERG current change (%, negative = inhibition) at 10uM” value worked out at -11.1%.
To `COC(=O)c1sccc1NC(=O)c1csc2c1CCCC2` belongs -10.9%.
Turning to `O=C(CSc1nnc(-c2ccco2)c(-c2ccco2)n1)c1ccccc1`, the “hERG current change (%, negative = inhibition) at 10uM” value is given as 4.5%.
In the case of `Cc1cc(Cl)c(S(=O)(=O)NC2CCCC2)cc1OCC(=O)NC1CCCCC1`, the “hERG current change (%, negative = inhibition) at 10uM” value was determined as -7.18%.
To `O=C(NCCCN1CCN(c2ccccc2F)CC1)C1CCN(S(=O)(=O)c2cccs2)CC1` belongs -60.6%.
Regarding `COc1ccc(OCC(=O)NCC(c2ccc(OC)cc2)N2CCCCC2)cc1` (stereo not shown), the “hERG current change (%, negative = inhibition) at 10uM” value was -33.1%.
As for `CCOc1cc(/C=N/NC(=O)Cc2ccc(C(F)(F)F)cc2[N+](=O)[O-])c(Br)cc1OC`, the “hERG current change (%, negative = inhibition) at 10uM” value is 8.3%.
Consider `CCN(CC)S(=O)(=O)c1cccc(-c2nnc(SCc3ncc(-c4ccccc4)o3)n2C)c1`, for which the “hERG current change (%, negative = inhibition) at 10uM” value is reported as -68.2%.
For the molecule `C=C[C@]1(C)C[C@@H](OC(=O)CSCCN(CC)CC)[C@]2(C)C(C)CC[C@]3(CCC(=O)[C@H]32)[C@@H](C)[C@@H]1O` (stereo partly shown), the “hERG current change (%, negative = inhibition) at 10uM” value is listed as -61.9%.
For `CN1/C(=C\C(=O)CSc2nnc(N)s2)C(C)(C)c2ccccc21`, the “hERG current change (%, negative = inhibition) at 10uM” value is on record as 0.532%.
In the case of `O=S(=O)(c1ccc(NC(=S)Nc2ccc3c(c2)OCO3)cc1)N1CCOCC1`, the “hERG current change (%, negative = inhibition) at 10uM” value is recorded as 13.1%.
With `CCOc1cc(/C=C2/NC(=O)N(CC(=O)OC)C2=O)ccc1O`, the “hERG current change (%, negative = inhibition) at 10uM” value is recorded as 3.71%.
Regarding `O=C(O)CN(c1ccccn1)S(=O)(=O)c1ccccc1`, the “hERG current change (%, negative = inhibition) at 10uM” value was -8.38%.
To `CCOc1ccc(N2CC(C(=O)N3CCCCCC3)CC2=O)cc1` (stereo not shown) belongs -7.34%; to `COc1ccc(OC)c(N(CC(=O)Nc2ccccc2)S(=O)(=O)c2ccccc2)c1`, 6.01%.
Consider `CS(=O)(=O)c1ccc(-c2cccc(NC(=O)c3ccc(Br)o3)c2)nn1`, for which the “hERG current change (%, negative = inhibition) at 10uM” value is listed as 3.74%.
`O=C(NCCN1C(=O)S/C(=C\c2cccnc2)C1=O)c1ccc(S(=O)(=O)N2CCCC2)cc1`: the “hERG current change (%, negative = inhibition) at 10uM” value is on record as -11.3%.
`CC(NC(=O)CSc1nc(=O)cc(N)n1CCc1ccccc1)c1ccccc1` (stereo not shown): the “hERG current change (%, negative = inhibition) at 10uM” value is 1.91%.
With `C=C[C@]1(C)C[C@@H](OC(=O)CSCCN(CC)CC)[C@]2(C)C(C)CC[C@]3(CCC(=O)[C@H]32)[C@@H](C)[C@@H]1O.O=C(O)/C=C/C(=O)O` (stereo partly shown), the “hERG current change (%, negative = inhibition) at 10uM” value was -68.3%.
Consider `Cc1cccc(-c2nn(-c3ccccc3)cc2C(=O)NCC(c2cccs2)N2CCOCC2)c1` (stereo not shown), for which the “hERG current change (%, negative = inhibition) at 10uM” value amounted to -4.33%.
As to `O=C(Cc1ccc(F)cc1)N1CCC(N2CCC(C(=O)N3CCOCC3)CC2)CC1`, the “hERG current change (%, negative = inhibition) at 10uM” value stood at 9.76%.
With `CCNC(=S)NNC(=O)c1nn(C)c(C)c1Cl`, the “hERG current change (%, negative = inhibition) at 10uM” value was determined as 19%.
For `Cc1cc(=O)n(C)c(=O)n1CCCCCCOc1cccc([N+](=O)[O-])c1`, the “hERG current change (%, negative = inhibition) at 10uM” value is -69.3%.
To `O=C1CCc2cc(S(=O)(=O)NC3CCCCC3)cc3c2N1CC3` belongs 1.44%; to `COc1ccc(C)c2sc(NNC(=O)COc3ccccc3)nc12`, 6.35%.
In the case of `CSc1ccc2c(c1)C(N1CCN(C)CC1)Cc1ccc(F)cc1S2.O=C(O)/C=C\C(=O)O` (stereo not shown), the “hERG current change (%, negative = inhibition) at 10uM” value was -58.8%.
On to `COC(=O)CN(c1cccc(C)c1)S(=O)(=O)c1ccccc1`, for which the “hERG current change (%, negative = inhibition) at 10uM” value was -14%.
For `COc1ccc(CNC(=O)c2ccccc2SCC(=O)NCc2ccco2)cc1`, the “hERG current change (%, negative = inhibition) at 10uM” value was found to be -31.3%.
Turning to `CCn1cc(CN(C)C(=O)/C=C/c2ccc([N+](=O)[O-])cc2)c(C)n1`, the “hERG current change (%, negative = inhibition) at 10uM” value is given as -59.4%.
To `COC(=O)c1c(C)oc2c1cc(NS(=O)(=O)c1ccc(C(=O)O)cc1)c1ccccc12` belongs 7.86%; to `Cc1cc(C)cc(OC(=O)CCN2C(=O)c3ccccc3C2=O)c1`, -3.19%.
Regarding `O=C(NCC1CCCO1)c1ccc2c(=O)n(Cc3ccc(Cl)cc3)c(=S)[nH]c2c1` (stereo not shown), the “hERG current change (%, negative = inhibition) at 10uM” value was 6.02%.
As to `CC(=O)c1ccc(-n2c(CCC(=O)O)ccc2-c2cccs2)cc1`, the “hERG current change (%, negative = inhibition) at 10uM” value was determined as -0.766%.
On to `CC(=O)Nc1ccc(N2C(=O)c3cccc4c(O)ccc(c34)C2=O)cc1`, for which the “hERG current change (%, negative = inhibition) at 10uM” value is given as 13.4%.
As for `C=CCN(C(=O)Nc1ccc(Cl)cc1)C1CC(=O)N(c2ccc(OC)cc2)C1=O` (stereo not shown), the “hERG current change (%, negative = inhibition) at 10uM” value was determined as -14.8%.
`O=c1cc(CSc2nnc(-c3cccs3)n2Cc2ccccc2)nc2sc3ccccc3n12`: the “hERG current change (%, negative = inhibition) at 10uM” value is on record as -53.5%.
For the molecule `COC(=O)c1ccc(C(=O)OC)c(NC(=S)N2CCN(c3ccc(F)cc3)CC2)c1`, the “hERG current change (%, negative = inhibition) at 10uM” value is -24%.
With `O=C(C1=C(O)C(=O)N(c2ncccn2)C1c1cccs1)c1ccco1` (stereo not shown), the “hERG current change (%, negative = inhibition) at 10uM” value is 14.3%.
On to `COCCNCC(=O)Nc1ccc(OC(F)(F)F)cc1.Cl`, for which the “hERG current change (%, negative = inhibition) at 10uM” value is given as -33.9%.
In the case of `COc1ccc(C(CNC(=O)COc2ccccc2OC)N2CCCCC2)cc1` (stereo not shown), the “hERG current change (%, negative = inhibition) at 10uM” value amounted to -19.5%.
To `CCCCNc1nc2c(c(=O)n(C)c(=O)n2C)n1CCC` belongs 9.61%.
Turning to `O=C1NC(=S)N/C1=C/c1cccn1-c1ccc([N+](=O)[O-])cc1`, the “hERG current change (%, negative = inhibition) at 10uM” value came to 12.8%.
To `COc1ccc(NC(=O)CN2CCC(C(N)=O)(N3CCCCC3)CC2)cc1` belongs 0.362%; to `O=C(Nc1ccccc1C(=O)NCCCN1CCOCC1)c1ccccc1`, 6.8%; to `Cc1cccc(Nc2nc(N)nc(CN3CCN(c4ccccc4F)CC3)n2)c1`, -68.2%.
On to `Cc1ccc(-c2csc(NC(=O)C[n+]3cc(-c4ccc(C)cc4)n4c3CCC4)n2)cc1.[Cl-]`, for which the “hERG current change (%, negative = inhibition) at 10uM” value is -72.5%.
For `COc1cccc(NC(=O)COc2cccc(-n3cnnn3)c2)c1`, the “hERG current change (%, negative = inhibition) at 10uM” value was -50.8%.
